Screening data: PubChem BioAssay, several laboratories
Most compounds without a hit are left out; they make up all but 2.2% or so of the library.
BaF3 tox: reduces parental Ba/F3 cell viability, JAK2V617F counter-screen | CellTiter-Glo ATP luminescence | 1.1% of 220,000 active | inhibition, % at 5.6 µM | AID 1486;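 active = inhibition above a per-campaign cutoff, the mean inhibition of all tested compounds plus 3 SD, cut at about 27% in these data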;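 note: 0% = DMSO wells and 100% = JAK Inhibitor I control wells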
IEC-6 cytotox: IEC-6 cytotoxicity, counter-screen for KLF5 inhibitors; luminescence viability; inhibition, % at 5 µM; 0.78% of 290,000 active; AID 1825; in the data active = inhibition above about 22%;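 note: 0% = plate median of test compound wells and 100% = cytotoxic reference compound wells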
APP 5UTR inh: APP translation inhibition | SH-SY5Y APP 5'UTR-luciferase reporter, luminescence | inhibition, % at 2 µM | 0.82% of 190,000 active | AID 1285;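 active = inhibition above a set limit, derived from the sample mean plus 3 SD, cut at about 45% in these data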
Ba/F3 V617F tox: reduce viability of Ba/F3 cells dependent on JAK2V617F | Ba/F3 EpoR-JAK2V617F viability, ATP luminescence | inhibition, % at 5.6 µM | 1.1% of 220,000 active | AID 1446;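 active = inhibition above the campaign mean plus 3 SD over all tested compounds, cut at about 24% in these data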;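 note: cytokine-independent growth of Ba/F3 cells driven by EpoR plus mutant JAK2; 0% = DMSO-treated cells and 100% = JAK inhibitor I control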
KLF5 inhibitor: inhibitors of KLF5 expression | inhibition, % at 5 µM | AID 1700 | 0.23% of 290,000 active | DLD-1 KLF5 promoter-luciferase reporter, luminescence;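 active = inhibition above a per-plate limit of that plate's mean compound inhibition plus 3 SD, cut at about 60% in these data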;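 note: 0% = DMSO wells and 100% = LY294002 at 200 µM; higher means less KLF5 promoter-driven luciferase light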
aSyn UTR inh: 5' untranslated region of α-synuclein, MLPCN primary screen; alpha-synuclein 5'UTR reporter, inhibitor activity; inhibition, % (tested at 7.5 µM); AID 1813; 0.82% of 300,000 active; in the data active = inhibition above about 60%;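 note: H4 neuroglioblastoma cells stably carrying SNCA 5'UTR luciferase fusion; 0% = DMSO wells and 100% = positive control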
Starred values were filed as active, the others as inactive.

CCOC(=O)C1CCN(C(=O)c2ccco2)CC1 was read as BaF3 tox 5, IEC-6 cytotox -2, APP 5UTR inh -7, Ba/F3 V617F tox 3 and KLF5 inhibitor -4.
Brc1ccc(-c2noc(-c3ccccn3)n2)o1 was read as IEC-6 cytotox 1, KLF5 inhibitor -92 and aSyn UTR inh -2.
Screening N#CC(C#N)=C1C=CC=CN1/C(=C\c1ccccc1Cl)C(=O)c1ccccc1 returned BaF3 tox 1, IEC-6 cytotox 6, APP 5UTR inh 92*, Ba/F3 V617F tox 3 and KLF5 inhibitor -7.
COc1ccc(Br)cc1CSC(=N)N was read as BaF3 tox -3, IEC-6 cytotox 5, APP 5UTR inh -2, Ba/F3 V617F tox 4, KLF5 inhibitor -14 and aSyn UTR inh -25.
Screening COc1ccc(NC(=O)C2CCN(S(=O)(=O)c3cn(C)nc3C)CC2)cc1 returned IEC-6 cytotox 5, KLF5 inhibitor -33 and aSyn UTR inh -2.
For COc1ccc(CNC(=O)CCC(=O)Nc2ccc(Cl)cc2)cc1 the results were IEC-6 cytotox 6, KLF5 inhibitor -9 and aSyn UTR inh 1.
CCOc1ccc(NC(=O)CN(C)S(=O)(=O)c2ccc3c(c2)CCC(=O)N3)cc1 was read as BaF3 tox 4, IEC-6 cytotox 11, Ba/F3 V617F tox 2, KLF5 inhibitor -18 and aSyn UTR inh 22.
Screening O=C(Nc1ccccc1C(=O)O)C1=NN=CC1 returned IEC-6 cytotox -3, KLF5 inhibitor -9 and aSyn UTR inh 16.
`CCc1ccc(-c2cc(C(=O)Nn3cnnc3)c3ccccc3n2)cc1` gave BaF3 tox 6, IEC-6 cytotox 5, APP 5UTR inh -60, Ba/F3 V617F tox 2, KLF5 inhibitor 55 and aSyn UTR inh 74*.
`COc1ccc(OCc2n(CC(=O)OC3CC(C)CCC3C(C)C)c3ccccc3[n+]2C)cc1` (centres undefined) gave BaF3 tox 100*, IEC-6 cytotox 12, Ba/F3 V617F tox 99*, KLF5 inhibitor -6 and aSyn UTR inh 30.
`Cc1ccc2nc(NNC(=O)c3ccc(S(=O)(=O)N4CCc5ccccc5C4)cc3)sc2c1` gave BaF3 tox 7, IEC-6 cytotox -6, APP 5UTR inh 58*, Ba/F3 V617F tox 0, KLF5 inhibitor 42 and aSyn UTR inh 96*.
Screening CCOC(=O)[C@@H]1[C@H]2COc3ccc(Br)cc3[C@@H]2N2C(=O)N(c3ccc(C(F)(F)F)cc3)C(=O)[C@]12C returned IEC-6 cytotox -1, KLF5 inhibitor 0 and aSyn UTR inh 11.
For CC1=C([N+](=O)[O-])C(c2ccc3c(c2)OCO3)N(C)C(=O)N1C (centres undefined) the results were IEC-6 cytotox 5, KLF5 inhibitor -68 and aSyn UTR inh -6.
`C=CCn1c(SCC(=O)c2cccs2)nnc1-c1cccc(OC)c1` gave BaF3 tox 6, IEC-6 cytotox 0, APP 5UTR inh 17, Ba/F3 V617F tox -1, KLF5 inhibitor -1 and aSyn UTR inh 11.
`COC(=O)c1cccc(NC(=O)/C=C/c2cccc([N+](=O)[O-])c2)c1` gave BaF3 tox -2, IEC-6 cytotox 1, APP 5UTR inh -20, Ba/F3 V617F tox -6, KLF5 inhibitor -39 and aSyn UTR inh -35.
Screening CC(C)(C)SCCNC(=O)/C=C/c1ccccc1 returned BaF3 tox 45*, IEC-6 cytotox 0, Ba/F3 V617F tox 0, KLF5 inhibitor -42 and aSyn UTR inh -113.
`CC(C)c1ccccc1NC(=O)COC(=O)CCN1C(=O)/C(=C\C=C\c2ccccc2)SC1=S` gave BaF3 tox 1, IEC-6 cytotox -7, APP 5UTR inh 32, Ba/F3 V617F tox 0, KLF5 inhibitor -21 and aSyn UTR inh 73*.
For Cc1ccc(OCC(=O)Nc2ccc([N+](=O)[O-])cc2)cc1 the results were BaF3 tox 1, IEC-6 cytotox -8, APP 5UTR inh 2, Ba/F3 V617F tox -6, KLF5 inhibitor 1 and aSyn UTR inh -10.
Screening Cc1cc(C(C)(C)C)cc(C)c1Cn1c2[n+](c3ccc(C(F)(F)F)cc31)CCCCC2 returned BaF3 tox 53*, IEC-6 cytotox 5, APP 5UTR inh 6, Ba/F3 V617F tox 49*, KLF5 inhibitor 8 and aSyn UTR inh -5.
For Cc1cc(OCC(=O)Nc2ccccc2C(N)=O)c2c(C)cc(=O)oc2c1 the results were IEC-6 cytotox 1, KLF5 inhibitor -10 and aSyn UTR inh 22.
Screening COc1cccc(-c2cc(=O)c3cc(NC(=O)c4ccccc4)ccc3[nH]2)c1 returned BaF3 tox 5, IEC-6 cytotox 5, APP 5UTR inh 87*, Ba/F3 V617F tox -2, KLF5 inhibitor -14 and aSyn UTR inh 82*.
Screening Cc1cc(Br)ccc1NC(=O)CNC(=O)Cn1ncc(Cl)c(Cl)c1=O returned BaF3 tox 8, IEC-6 cytotox 6, APP 5UTR inh 96*, Ba/F3 V617F tox 3, KLF5 inhibitor 8 and aSyn UTR inh 63*.
`Cc1csc(=O)n1CC(=O)OCC(=O)c1c(N)n(CC(C)C)c(=O)n(C)c1=O` gave aSyn UTR inh 5.
`Cc1ccccc1S(=O)(=O)Cc1ccc(C(=O)N2CC(C)CC(C)C2)o1` (centres undefined) gave BaF3 tox -2, IEC-6 cytotox -2, APP 5UTR inh -2, Ba/F3 V617F tox -3, KLF5 inhibitor 23 and aSyn UTR inh -8.
`Cc1ccc(C)c(-n2c3nc(=O)[nH]c(=O)c-3cc3cc([N+](=O)[O-])ccc32)c1` gave BaF3 tox 56*, IEC-6 cytotox 14, APP 5UTR inh 91*, Ba/F3 V617F tox 16 and KLF5 inhibitor 5.
Screening CN=c1scc(-c2ccccc2Br)n1/N=C/c1ccc[nH]1 returned BaF3 tox 9, IEC-6 cytotox -4, APP 5UTR inh -174, Ba/F3 V617F tox 5, KLF5 inhibitor -27 and aSyn UTR inh 64*.
For CSc1nc(C(C)C)ccc1CNC(=O)CC(C)c1ccccc1 (centres undefined) the results were IEC-6 cytotox 1, KLF5 inhibitor -9 and aSyn UTR inh 18.
Screening CCC(C)(C)c1ccc(OCCCC[n+]2cccc(C)c2C)c(C(C)(C)CC)c1 returned BaF3 tox 99*, IEC-6 cytotox 22, Ba/F3 V617F tox 99*, KLF5 inhibitor 41 and aSyn UTR inh 101*.
Screening O=c1[nH]cc(F)c(=O)[nH]1 returned BaF3 tox 83*, IEC-6 cytotox 86*, APP 5UTR inh 6, Ba/F3 V617F tox 86*, KLF5 inhibitor 46 and aSyn UTR inh -31.
Screening O=S(=O)(Nc1cc(Sc2cccc3cccnc23)c(O)c2ccccc12)c1ccc(F)cc1 returned BaF3 tox 3, IEC-6 cytotox 51*, APP 5UTR inh 78*, Ba/F3 V617F tox -3, KLF5 inhibitor 2 and aSyn UTR inh -4.
`Cc1ccc(-n2ncc3c2CCCC3NC(=O)c2ccoc2)cc1C` (centres undefined) gave IEC-6 cytotox -7, KLF5 inhibitor -26 and aSyn UTR inh 10.
